Experimental findings from PubChem BioAssay (NCI) are described below.

Holding throughout (assay): NCI-60 one-dose screen, 48 h (100 = growth as untreated, 0 = no growth, -100 = all killed)
Common to all, as to settings: 10 µM unless noted

The subject of assay [1] is DU-145 prostate.
Assay [2] has as its system K-562 leukemia.
Assay [3] concerns MALME-3M melanoma.
The test system of assay [4] is MDA-MB-231 breast.
In assay [5] the test system is RXF 393 renal.
The test system of assay [6] is SF-268 CNS.
Assay [7] relates to SF-295 CNS.
Assay [8] has as its system SF-539 CNS.
Assay [9] relates to UACC-257 melanoma.
Assay [10] relates to M14 melanoma.

This is part of a sample that, as a whole, favours compounds with a hit. Of some 83,000 tested, about 20% had one in any assay.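 Values shown are percent growth following 48 h exposure of cells in 96-well plates to a single concentration of compound; below 10 was considered active.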 A number with no mark means an inactive call. Calls of active or inactive are those of the source.

Take `Cn1c(O)c(N=NC(=O)c2cc(-c3ccccc3)on2)c2ccccc21`: the growth in assay [1] is 107%; in assay [2] it was 116%; in assay [3] it was 88.7%; in assay [4] it was 95.6%; in [5] it was 104%; in [6] it was 100%. Also, the growth in assay [7] is 99.8%; in assay [8], 99.9%; in assay [9] it was 119%; in assay [10] it was 101%.
Turning to `O=S(=O)(Nc1ccc(I)cc1F)c1ccc(-c2cnc(C3CC3)o2)cc1`, the growth in assay [1] was 78.2%; in assay [2] it was 13.2%; in assay [3] it was 50.9%; in assay [4], 61%; in assay [5], 73%; in assay [6], 63.3%. Further, the growth in [7] was 28.6%; in assay [8], 44.1%; in [9] it was 63.1%; in [10], 37.4%.
As for `O=C(COc1cccc(/C=C2\COc3ccccc3C2=O)c1)Nc1nccs1`, the growth was 96.6% in assay [1]; -80.5% (active) in [2]; 54.2% in assay [3]; 83.7% in assay [4]; 48.3% in assay [5]; 70.1% in assay [6]. The growth in assay [7] was 112%; in assay [8] it was 83.7%; in [9], 86%; in assay [10] it was -78.2% (active).
In the case of `Cc1ccc(NC(=O)C2CCC(CN3CCN(C)CC3)CC2)cc1Nc1nccc(-c2cccnc2)n1` (stereo not given), the growth in assay [1] is 100%; in [2], 58.3%; in assay [3] it was 104%; in assay [4], 101%; in assay [5], 96%; in [6], 100%. Moreover, the growth in [7] is 101%; in assay [8], 63.4%; in assay [9], 115%; in assay [10], 98.8%.
On to `COc1cccc(-c2nc3sccn3c2-c2ccnc(NCCCNS(=O)(=O)c3c(Cl)cccc3Cl)c2)c1`, for which the growth is 66.1% in assay [1]; 30.9% in assay [2]; 73.2% in assay [3]; 87.8% in [4]; 74.7% in assay [5]; 68.4% in [6]. The growth in assay [7] was 50.9%; in assay [8] it was 95%; in assay [9], 95.2%; in [10] it was 60.5%.
For `CCc1nnc(CNc2ccc(Cl)cc2)o1`, the growth in assay [1] is 108%; in assay [2], 86.3%; in [3] it was 95.6%; in [4], 94.4%; in assay [5], 113%; in assay [6], 96.4%. The growth in [7] is 102%; in [8], 97%; in [9], 103%; in [10], 95.1%.
As for `CNC(=O)c1cc(Oc2ccc(NC(=O)Nc3ccc(Cl)c(OC(F)(F)F)c3)c(F)c2)ccn1`, the growth in [1] was 56.7%; in assay [2], 6.83% (active); in assay [3] it was 1.66% (active); in assay [4], 35.3%; in assay [5], 82.3%; in assay [6], 45.2%. The growth in assay [7] was 21.3%; in assay [8], 50.6%; in [9], 1.86% (active); in [10], 4.35% (active).
For the compound `C=CCSSC1N=CNc2nc[nH]c21` (stereo not given), the growth in assay [1] was 35.8%; in [2], 11.9%; in [3], 29.9%; in assay [4] it was 39.8%; in assay [5], 42.5%; in assay [6] it was 27.6%. In addition, the growth in assay [7] is 33.2%; in assay [8], 16.4%; in assay [9], 43.6%; in assay [10], 8.72% (active).
`O=C1NC(=S)N[C@H]1CC(=O)n1cnc2ccccc21`: the growth in assay [1] is 109%; in [2], 114%; in assay [3] it was 98.2%; in [4] it was 101%; in assay [5], 99.7%; in assay [6] it was 100%. Further, the growth in assay [7] was 100%; in assay [8], 99%; in assay [9] it was 116%; in assay [10], 96.8%.
Turning to `CCCSc1ccc2nc(NC(=O)OC)[nH]c2c1`, the growth in [1] is 16.1%; in assay [2], 14.7%; in assay [3], 42%; in [4], 18.8%; in assay [5] it was -4.86% (active); in assay [6] it was 44.8%. The growth in assay [7] is -2.45% (active); in assay [8], 4.44% (active); in [9] it was 59.3%; in assay [10], 0.47% (active).
As for `COc1cc(/C=C/C(=O)c2ccc(O)c(CN3CCN(c4cc5c(cc4F)c(=O)c(C(=O)O)cn5C4CC4)CC3)c2)cc(OC)c1OC`, the growth in assay [1] is 24.6%; in assay [2] it was 10.6%; in assay [3], 74.3%; in [4], 76.7%; in assay [5], 28.1%; in assay [6] it was 54.9%. The growth in assay [7] is 86.5%; in assay [8] it was 49.6%; in assay [9], 64.5%; in assay [10] it was 48.8%.
For `COc1ccc(/C=C/C(=O)c2cc(O)ccc2O)cc1`, the growth is 89.3% in assay [1]; 66.4% in assay [2]; 100% in assay [3]; 77.4% in assay [4]; 81.6% in assay [5]; 84.4% in [6]. Besides, the growth in assay [7] is 111%; in assay [8], 88.4%; in [9], 75.5%; in [10], 105%.
Turning to `O=C1OC(c2ccccc2)C(O)=C1c1ccccc1` (stereo not given), the growth was 112% in assay [1]; 110% in assay [2]; 116% in [3]; 104% in [4]; 111% in assay [5]; 96.4% in assay [6]. Further, the growth in assay [7] was 109%; in assay [8], 102%; in assay [9], 95.2%; in assay [10], 111%.
Take `C=C1c2nc3ccccc3n2C=C(c2cccc(Cl)c2)N1Cc1ccc(OC)cc1`: the growth is 15.3% in [1]; 0.532% (active) in assay [2]; 76.8% in [3]; 36.3% in [4]; 4.81% (active) in assay [5]; 21.7% in assay [6]. Besides, the growth in assay [7] is 2.35% (active); in assay [8], -15% (active); in assay [9] it was 34.4%; in assay [10], 22.3%.
On to `COc1cccc(/C=C2\Oc3cc(OCCN4CCCC4)ccc3C2=O)c1`, for which the growth in [1] was 98.5%; in assay [2], -26.9% (active); in assay [3] it was 104%; in assay [4], 96.3%; in [5] it was 97.5%; in assay [6], 91.8%. Also, the growth in assay [7] was 105%; in assay [8], 88.9%; in assay [9], 111%; in assay [10], 98.7%.
With `CSc1nc(Nc2cccc(NC(=O)CCl)c2)c(C#N)c(-c2cccc([N+](=O)[O-])c2)n1`, the growth in assay [1] is 13.4%; in assay [2], 5.6% (active); in assay [3], 37.3%; in assay [4] it was 68.4%; in assay [5], 43.7%; in assay [6] it was 34%. Further, the growth in assay [7] was 95.4%; in [8] it was 73.3%; in assay [9], 84.6%; in assay [10], 48.7%.
As to `Cn1ncc2c(=O)nc3c(-c4ccccc4)n[nH]n3c21`, the growth was 101% in assay [1]; 119% in assay [2]; 98.6% in [3]; 102% in assay [4]; 121% in assay [5]; 101% in assay [6]. The growth in [7] was 84.5%; in assay [8], 96.2%; in assay [9], 98.7%; in assay [10], 104%.
Regarding `Cc1nn(-c2cc(=O)[nH]c3ccc(Cl)cc23)c(N)c1C#N`, the growth was 114% in assay [1]; 113% in assay [2]; 105% in assay [3]; 96.9% in [4]; 113% in assay [5]; 102% in assay [6]. The growth in assay [7] was 100%; in [8] it was 99.9%; in assay [9] it was 107%; in assay [10], 110%.
For the compound `Cc1cc(C)nc(SC2=C(Nc3ccc(O)cc3)C(=O)N(Cc3ccccc3)C2=O)n1`, the growth in assay [1] is 96.8% [40 µM]; in [2], 78.1% [40 µM]; in assay [3], 102% [40 µM]; in [4], 80.7% [40 µM]; in [5] it was 29.3% [40 µM]; in assay [6], 74.6% [40 µM]. The growth is 94.8% [40 µM] in assay [7], 94.2% [40 µM] in assay [8], 88.1% [40 µM] in assay [9] and 105% [40 µM] in assay [10].
As for `Cc1ccc2oc(=O)cc(C3c4ccc([nH]4)C(c4cc(=O)oc5ccc(C)cc45)c4ccc([nH]4)C(c4cc(=O)oc5ccc(C)cc45)c4ccc([nH]4)C(c4cc(=O)oc5ccc(C)cc45)c4ccc3[nH]4)c2c1` (stereo not given), the growth was -46.3% (active) in assay [1]; -26% (active) in assay [2]; -35.1% (active) in [3]; -53.8% (active) in assay [4]; -87.3% (active) in assay [5]; -39.5% (active) in assay [6]. For the same compound, the growth in assay [7] is -78.2% (active); in assay [8], -75.1% (active); in [9], -67.7% (active); in assay [10], -71.9% (active).
For the compound `COc1ccc2c(c1)O/C(=C\c1cccc(OCC(=O)Nc3nc4c(s3)CCCC4)c1)C2=O`, the growth was 42.8% in assay [1]; 24.5% in assay [2]; 109% in assay [3]; 65.9% in [4]; -15.4% (active) in assay [5]; 89.4% in [6]. For the same compound, the growth in assay [7] is 75.8%; in [8] it was 87.8%; in [9] it was 95.1%; in assay [10], 90.9%.
For `CCOc1cc2ncc(C#N)c(Nc3ccc(OCc4cccc(F)c4)c(Cl)c3)c2cc1NC(=O)CCCCC1CCSS1` (stereo not given), the growth was 97.4% in assay [1]; 80.3% in assay [2]; 125% in [3]; 96.2% in assay [4]; 97.9% in assay [5]; 95.7% in assay [6]. For the same compound, the growth was 106% in [7], 108% in [8], 81% in [9] and 93.1% in assay [10].
For `O=C1NC(=S)NC(=O)C1CC(=O)n1c(-c2ccccc2)nc2ccccc21`, the growth was 113% in assay [1]; 98.6% in assay [2]; 93% in assay [3]; 88% in [4]; 110% in [5]; 93.8% in assay [6]. In addition, the growth is 96.3% in assay [7], 94.1% in assay [8], 111% in assay [9] and 99% in [10].
For the compound `CN1CCN(Cc2ccc(NC(=O)c3cncc(C#Cc4cncn5ccnc45)c3)cc2C(F)(F)F)CC1`, the growth in [1] is 86.2%; in [2] it was 4.35% (active); in assay [3], 2.25% (active); in assay [4], 54.5%; in [5] it was 90.4%; in assay [6], 92.4%. For the same compound, the growth in assay [7] is 91.7%; in assay [8], 52.4%; in assay [9], 58.4%; in [10], 7.22% (active).
Turning to `Cc1nn(-c2ccc(F)cc2)c2ncnc(Nc3ccc(NC(=O)Nc4ccc(Cl)c(C(F)(F)F)c4)cc3)c12`, the growth was 41.8% in [1]; 15.3% in assay [2]; 34% in [3]; 71.6% in [4]; 19.4% in [5]; 66% in assay [6]. Further, the growth was 6.74% (active) in assay [7], 48.2% in assay [8], 26.8% in [9] and 38.1% in [10].
In the case of `O=C(O)c1ccc(NC(=O)c2ccc(-c3cccc([N+](=O)[O-])c3)o2)cc1`, the growth in assay [1] was 105%; in [2], 107%; in assay [3], 86.4%; in assay [4], 96.1%; in [5] it was 113%; in assay [6], 98.5%. The growth was 98.8% in assay [7], 99.4% in assay [8], 105% in assay [9] and 107% in [10].
